G9a inh = inhibitors of human histone lysine methyltransferase G9a; Q96KQ7; G9a H3K9 monomethylation, AlphaScreen, 2 h; Potency, µM (series often up to 102 µM), inactives show at the highest dose activity, negative = inhibition, most hits filed as inhibitors; AID 504332; 350,000 compounds, 8.8% hits; note: % is set by controls: 0 for no effect and ±100 for the full control effect; nearly all actives have a fitted effect of over 75% in size
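Readings reflect AlphaScreen signal from monomethyl-H3K9 antibody detection. HMT at 20 nM; substrate b-H3K9 500 nM; cofactor SAM 20 uM; 2 h RT reaction; compounds tested as titrations in qHTS with 15 min preincubation.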
HP1b binding inh = inhibitors of HP1-beta chromodomain binding to methylated histone tails. AlphaScreen HP1-beta / biotin-H3K9me3 peptide binding. 390,000 compounds, 0.56% hits. Potency, µM (top dose mostly 114 µM), for the others: at the top dose activity change, negative = inhibition, hits mostly inhibitors; note: nearly all actives have a fitted effect of over 70% in size
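HP1-beta protein (50 nM final) preincubated 30 min at room temperature with biotinylated H3(1-18)K9me3 peptide (50 nM) in PBS pH 7.4, 0.01% Tween-20, then compound added for 30 min. AlphaScreen streptavidin donor/nickel chelate acceptor beads (10 ug/mL final), 30 min dark, luminescence read.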
GLS inh = blocks human kidney-isoform glutaminase activity | O94925 | GLS enzymatic activity, qHTS titration | Potency, µM (top dose mostly 45.5 µM), without a hit: at the top dose activity change, negative = inhibition, most hits filed as inhibitors | 410,000 compounds, 0.21% hits | AID 624170; note: % is set by controls: 0 for no effect and ±100 for the full control effect
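Compounds were pin-transferred onto hKGA, after which L-glutamine (1 mM solution) and a detection mix of glutamate oxidase, HRP and Amplex Red were added. Initial and 30 min RT fluorescence reads were collected.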
JMJD2A Tudor = inhibitors of human JMJD2A Tudor domain; Potency, µM (series often up to 114 µM), for inactives: at the highest dose activity change, negative = inhibition, usual class: inhibitors; O75164; 390,000 compounds, 4.4% hits; AlphaScreen JMJD2A-Tudor / H3K4me3 peptide binding; note: % is set by controls: 0 for no effect and ±100 for the full control effect; nearly all actives have a fitted effect of over 50% in size
BAZ2B inh = blocks human BAZ2B; Q9UIF8; AlphaScreen BAZ2B-H3K14Ac peptide displacement; Potency, µM (titrated, usually from 114 µM), for inactives: top-dose activity change, negative = inhibition, actives largely listed as inhibitors; 360,000 compounds, 4.4% hits; AID 504333; note: % is set by controls: 0 for no effect and ±100 for the full control effect; nearly all actives have a fitted effect of over 60% in size
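BAZ2B (50 nM) with biotin-H3(5-23)K14Ac peptide (50 nM) in PBS pH 7.4, 0.01% Tween-20, preformed 30 min, then compound 30 min at room temperature; top concentration 110uM. AlphaScreen streptavidin donor/nickel chelate acceptor beads (10 ug/mL final), 20 min dark, signal read.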
* = called active by the depositor; [ ] = dose if it differs, or a comment. This is a sample that favours compounds with a hit; in the whole collection about 10% have one here. Calls come from the whole dose curve; as a rule, active = well fitted curve in the direction sought with a large enough effect; inconclusive = small, poorly fitted or top-dose-only effect, or another doubt; inactive = no such curve, though single readings can be large; an effect the other way counts as inactive or inconclusive. Potency is the fitted concentration of half-maximal effect.

Screening CCOC(=O)c1ccc(N=c2sc(C(=O)OC)cc(=O)n2Cc2ccco2)cc1 returned G9a inh 40µM*, HP1b binding inh 3%, GLS inh -3%, JMJD2A Tudor inconclusive and BAZ2B inh inconclusive.
For CC(C)n1c(NCc2cc(Cl)ccc2O)nc2ccccc21 the results were G9a inh -19%, HP1b binding inh 28%, GLS inh 18%, JMJD2A Tudor -10% and BAZ2B inh inconclusive.
For COc1cccc(C(c2nnnn2Cc2ccco2)N2CCN(Cc3ccccc3)CC2)c1OC (stereo unspecified) the results were G9a inh -32%[12.7 µM], HP1b binding inh 28%, GLS inh -5%, JMJD2A Tudor -10% and BAZ2B inh 50µM*.
Screening CCOC(=O)CCNC(=O)N1CCC(CCC(=O)NCc2ccc(F)cc2)CC1 returned G9a inh 54%, HP1b binding inh 56%, GLS inh 6%, JMJD2A Tudor 8% and BAZ2B inh -20%.
`CCOc1ccc(-c2ccc(C=O)o2)c([N+](=O)[O-])c1` gave G9a inh inconclusive, HP1b binding inh -3%, GLS inh 33%, JMJD2A Tudor -35% and BAZ2B inh inconclusive.
Screening CCOC(=O)CNC(=O)CSc1nc2nc(C)c(Br)cc2[nH]1 returned G9a inh 35µM*, HP1b binding inh 44%, GLS inh 0%, JMJD2A Tudor -2% and BAZ2B inh 3%.
Screening CC(=O)Nc1nc2n(n1)C(c1ccc(F)cc1)C=C(c1ccccc1)N2 (stereo unspecified) returned G9a inh 8.9µM*, HP1b binding inh 25%, GLS inh inconclusive, JMJD2A Tudor inconclusive and BAZ2B inh 22µM*.
Cc1cccc(CCNC(=O)c2nc(-c3ccc(Cl)cc3)n3c2CCCCC3)c1 was read as G9a inh 11µM*, HP1b binding inh -23%, GLS inh 7%, JMJD2A Tudor 14µM* and BAZ2B inh 10µM*.
`Cc1ccc(S(=O)(=O)NC(=O)c2cc(C)n(-c3cc(S(=O)(=O)N4CCOCC4)ccc3N3CCCC3)c2C)cc1` gave G9a inh inconclusive, HP1b binding inh -13%, GLS inh 2%, JMJD2A Tudor -24% and BAZ2B inh -9%.
`COc1cc(OCc2ccccc2)c(OC)c(OCc2ccccc2)c1` gave HP1b binding inh 118%, GLS inh -8% and JMJD2A Tudor 75%.
Screening O=C(Nc1nc2ccc(F)cc2s1)C1CCN(S(=O)(=O)c2cc([N+](=O)[O-])ccc2Cl)CC1 returned G9a inh 22µM*, HP1b binding inh -8%, GLS inh -20%, JMJD2A Tudor inconclusive and BAZ2B inh inconclusive.
`O=S(=O)(c1ccccc1)c1nc(-c2ccccc2)oc1N1CCCCC1` gave G9a inh 22µM*, HP1b binding inh -14%, GLS inh 4%, JMJD2A Tudor inconclusive and BAZ2B inh inconclusive.
COc1ccc(-n2c(-c3cnccn3)n[nH]c2=S)cc1 was read as G9a inh 5µM*, HP1b binding inh 15%, GLS inh 0%, JMJD2A Tudor 8.9µM* and BAZ2B inh inconclusive.
`Cc1nc2ccccn2c1-c1csc(NCc2ccco2)n1` gave G9a inh 8.9µM*, HP1b binding inh 2%, GLS inh 1%, JMJD2A Tudor -34%[57.1 µM] and BAZ2B inh 50µM*.
Screening O=C(O)c1ccc(/C=N/n2cc(-c3ccccc3)[nH]c2=S)cc1 returned HP1b binding inh 41%, GLS inh inconclusive, JMJD2A Tudor 2.8µM* and BAZ2B inh -13%.
Screening CC(C)(Oc1ccc(Cl)cc1)C(=O)Nc1nc2ccc(S(C)(=O)=O)cc2s1 returned G9a inh 11µM*, HP1b binding inh -10%, GLS inh -1%, JMJD2A Tudor -31% and BAZ2B inh -4%[57.1 µM].
CC(C)Cc1oc(C(=O)O)cc1CN1CCOCC1 was read as G9a inh inconclusive, HP1b binding inh 37%, GLS inh -1% and JMJD2A Tudor 7%.
`C(=C\c1ccco1)/c1nc2ccccc2[nH]1` gave HP1b binding inh -9%, GLS inh 0%, JMJD2A Tudor -18% and BAZ2B inh inconclusive.
For CC1CCN(S(=O)(=O)c2cccc3cccnc23)CC1 the results were G9a inh 13%, HP1b binding inh 13%, GLS inh -15%, JMJD2A Tudor -11% and BAZ2B inh 9%.
For COc1cc2c(cc1OC)C(C(=O)O)C(c1cc(Br)c(O)c(OC)c1)N(C)C2=O (stereo unspecified) the results were G9a inh 35µM*, HP1b binding inh 51%, GLS inh 16%, JMJD2A Tudor 19% and BAZ2B inh -8%.
For CC(Sc1nnc(-c2cccs2)n1N)C(=O)NCC1CCCO1 (stereo unspecified) the results were G9a inh 50µM*, HP1b binding inh 22%, GLS inh -20%, JMJD2A Tudor 2% and BAZ2B inh 4%.
COc1cccc(C(=O)N2CCN(C(=O)Cc3ccccc3)CC2)c1 was read as G9a inh 12%, HP1b binding inh 32%, GLS inh -8%, JMJD2A Tudor -15% and BAZ2B inh -2%.
`C=CCc1ccccc1OCCSc1nc2ccc([N+](=O)[O-])cc2s1` gave G9a inh 20µM*, HP1b binding inh -10%, GLS inh 1%, JMJD2A Tudor -31% and BAZ2B inh -38%.
`Cc1ccc(Nc2nc(-c3c(C)nc4ncccn34)cs2)cc1` gave G9a inh 40µM*, HP1b binding inh -37%, GLS inh 12%, JMJD2A Tudor inconclusive and BAZ2B inh inconclusive.
O=C(Nc1ccccc1N1CCCCC1)C1CCN(S(=O)(=O)c2ccccc2C(F)(F)F)CC1 was read as G9a inh -27%[59 µM], HP1b binding inh 38%, GLS inh -14%, JMJD2A Tudor 12% and BAZ2B inh 5%.
For CC1(C)CC(N2CCCC2)=CC(=[N+]2CCCC2)C1 the results were G9a inh inconclusive, HP1b binding inh -1%, GLS inh 8%, JMJD2A Tudor -15% and BAZ2B inh 79µM*.
O=C(CC1C(=O)NCCN1C(=O)Nc1ccc(F)cc1F)Nc1ccc(F)cc1 (stereo unspecified) was read as G9a inh 12%, HP1b binding inh 20%, GLS inh -6%, JMJD2A Tudor 1% and BAZ2B inh 1%.
For Cc1cccc2cc(CN(Cc3ccccc3)C(=O)N(C)C)c(=O)[nH]c12 the results were G9a inh 0%[12.7 µM], HP1b binding inh 27%, GLS inh -1%, JMJD2A Tudor -17% and BAZ2B inh 3%.
CCc1nnc(NC(=O)c2c(O)c3cccc4c3n(c2=O)CC4)s1 was read as G9a inh -38%[12.7 µM] and BAZ2B inh 3%.
`Nn1c(Cc2ccccc2)n[nH]c1=S` gave HP1b binding inh 22%, GLS inh 14%, JMJD2A Tudor 10µM* and BAZ2B inh -20%.
